One experiment has as its system Roseburia intestinalis. Put plainly: growth AUC relative to DMSO control (median of replicates) (fraction); higher = more growth (less inhibition), active = hit call of the paper. As to conditions: 20 µM; 24 h. Summed up:
(§1)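 Gut bacterial monocultures in mGAM were treated with 20 µM compound (1% DMSO) and grown anaerobically at 37 °C in round-bottom 96-well plates from OD600 0.05. OD600 was read hourly for 24 h, with the minimum OD set to 0. Area under the growth curve was normalised to the plate median of solvent-only wells, or to row and column medians on the industrial chemical plate. Each value is the median of three biological replicates, each grown on a separate day.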

The subject of another experiment is Streptococcus salivarius. The experiment is described as above. As to conditions: 20 µM; 24 h. Summed up: as §1

Values joined by “and” are separate entries in the source; they are usually repeats but may differ in a detail not shown here. Equal entries are not always repeated. Unmarked numbers belong to inactive results.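 How the source made its calls: active = AUC reduced over 20% with Padj below 0.05 in at least 2 of 3 replicates; inactive = otherwise.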

The record followed here is the supplement of paper PMC12669032.

As to `CCCC1COC(Cn2cncn2)(c2ccc(Cl)cc2Cl)O1` (centres undefined), the “growth AUC” value with Roseburia intestinalis was 0.995; with Streptococcus salivarius it was 0.964.
Consider `CCS(=O)(=O)c1cccnc1S(=O)(=O)NC(=O)Nc1nc(OC)cc(OC)n1`, for which the “growth AUC” value in the experiment with Roseburia intestinalis is 1; with Streptococcus salivarius, 0.93.
Taken in the same sequence, the figures for `CON(C)C(=O)Nc1ccc(Br)c(Cl)c1` were 0.957 and 0.956.
Taken in the same sequence, the figures for `COC(=O)N(OC)c1ccccc1COc1ccn(-c2ccc(Cl)cc2)n1` were 0.945 and 0.928.
As to `CCOC(=O)CC(SP(=O)(OC)OC)C(=O)OCC` (centres undefined), the “growth AUC” value is 0.997 in the experiment on Roseburia intestinalis and 1.01 in the experiment on Streptococcus salivarius.
With `O=[N+]([O-])c1cc(Cl)ccc1Cl`, the “growth AUC” value in the experiment on Roseburia intestinalis was 0.931; with Streptococcus salivarius, 0.981.
On to `CC(C)N(C)S(=O)(=O)NC(=O)c1cc(-n2c(=O)cc(C(F)(F)F)n(C)c2=O)c(F)cc1Cl`, for which the “growth AUC” value with Roseburia intestinalis was 1.03; in the experiment on Streptococcus salivarius, 0.998.
For `CC(=NC#N)N(C)Cc1ccc(Cl)nc1`, the “growth AUC” value in the experiment with Roseburia intestinalis was 0.956 and 1.02; in the experiment with Streptococcus salivarius it was 1.05 and 1.06.
On to `COP(=S)(Oc1cc(Cl)c(Br)cc1Cl)c1ccccc1` (centres undefined), for which the “growth AUC” value in the experiment with Roseburia intestinalis is 1.04; in the experiment on Streptococcus salivarius, 1.05.
Taken in the same sequence, the figures for `N#Cc1cc(Br)c(O)c(Br)c1` were 0.953 and 0.959.
Taken in the same sequence, the figures for `ClCC1C(CCl)C2(Cl)C(Cl)=C(Cl)C1(Cl)C2(Cl)Cl` (centres undefined) were 0.996 and 0.981.
Taken in the same sequence, the figures for `ClC1=C(Cl)[C@]2(Cl)[C@@H]3[C@@H]4C[C@@H]([C@H]5O[C@@H]45)[C@@H]3[C@@]1(Cl)C2(Cl)Cl` were 1 and 1.03.
